Screening data as filed in PubChem.
In the library only some 7.3% were active in any assay of this set; here they are far more common.
Rab9 prom act = activators of Rab9 promoter | Huh7 Rab9 promoter-luciferase reporter, luminescence, 24 h | Potency, µM (doses to about 9.22 µM), for inactives: at the highest dose activation, negative = inhibition, most hits filed as activators | actives 2.8% (n = 320,000); note: % of control where 0% means no effect; nearly all actives have a fitted effect of over 60% in size
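Using Huh7 cells stably transfected with Rab9 promoter–luciferase, compounds were incubated 24 h at 37 °C, 5% CO2; luciferase luminescence was read 10 min after reagent addition.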
KinaseGlo FLuc = Kinase-Glo luciferase inhibition (counter-screen); Q27757; Kinase-Glo luciferase, ATP luminescence, 8 min; Potency, µM (doses to about 38.3 µM), without a hit: top-dose activity change, negative = inhibition, most hits filed as inhibitors; actives 0.28% (n = 200,000); note: % is set by controls: 0 for no effect and ±100 for the full control effect; nearly all actives have a fitted effect of over 60% in size
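Kinase-Glo luciferase light output from ATP and luciferin was measured with 10 uM ATP, within the enzyme's linear range. Buffer: 50 mM imidazole pH 7.2, 50 mM KCl, 7 mM MgCl2, 0.01% Tween 20, 0.05% BSA; luminescence read after 8 min at ambient temperature.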
NPC1 promoter act = NPC1 promoter activation; Huh7 NPC1 promoter luciferase reporter, 24 h; AID 485313; Potency, µM (titrated, usually from 9.22 µM), without a hit: at the top dose activation, actives largely listed as activators; actives 2.4% (n = 320,000); note: % of control where 0% means no effect; nearly all actives have a fitted effect of over 60% in size
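Stable NPC1-promoter luciferase Huh7 line; cpd (DMSO) 24 h, 37 °C, 5% CO2; Amplite luciferase reagent 10 min RT; luminescence readout. qHTS format.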
SMN2 splice up = enhancers of SMN2 splice variant expression. HEK293 SMN2-luciferase splicing reporter, luminescence, 30-36 h. Potency, µM (series often up to 46.1 µM), without a hit: at the top dose activity change, positive = activation, most hits filed as activators. actives 2.8% (n = 210,000); note: % of control where 0% means no effect; nearly all actives have a fitted effect of over 55% in size
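qHTS luciferase splicing reporter: luminescence rises when SMN2 exon 7 is included in transfected HEK293 cells. Compound exposure lasted 30-36 h at 37C, with 4.5 mM final sodium butyrate as control, followed by a ONE-Glo read.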
FLuc modulator = counter-screen for miR-21 project: firefly luciferase inhibitors or activators; P08659; purified FLuc, Km substrates, luminescence inhibition; Potency, µM (highest dose often 57.5 µM), without a hit: at the top dose activity change, negative = inhibition, actives largely listed as inhibitors; actives 6.9% (n = 360,000);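 note: plate controls were vehicle for no effect and reference inhibitor for full effect; nearly all actives have a fitted effect of over 55% in size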
Target sequence (P08659 whole entry, looked up): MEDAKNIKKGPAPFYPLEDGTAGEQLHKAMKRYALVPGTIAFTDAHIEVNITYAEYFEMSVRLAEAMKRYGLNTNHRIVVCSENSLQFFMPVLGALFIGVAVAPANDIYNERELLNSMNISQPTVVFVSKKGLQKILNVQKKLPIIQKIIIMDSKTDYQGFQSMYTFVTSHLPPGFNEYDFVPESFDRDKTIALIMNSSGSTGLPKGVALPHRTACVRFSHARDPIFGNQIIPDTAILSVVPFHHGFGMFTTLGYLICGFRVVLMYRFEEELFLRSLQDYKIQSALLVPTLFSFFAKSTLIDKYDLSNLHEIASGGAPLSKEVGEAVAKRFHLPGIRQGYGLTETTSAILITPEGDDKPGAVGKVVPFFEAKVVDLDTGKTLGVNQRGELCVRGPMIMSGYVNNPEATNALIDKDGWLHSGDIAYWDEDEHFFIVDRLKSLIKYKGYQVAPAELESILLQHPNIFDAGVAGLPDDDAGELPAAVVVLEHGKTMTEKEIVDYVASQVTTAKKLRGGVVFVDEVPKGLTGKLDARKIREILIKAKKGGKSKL
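Purified P. pyralis luciferase (10nM final) with 10uM D-luciferin and 10uM ATP (Km levels) in 50mM Tris acetate pH 7.5, 10mM Mg acetate, 0.01% Tween-20, 0.05% BSA; qHTS 6-point titration, ~60 µM downward; luminescence read.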
An asterisk follows results filed as active; [ ] = dose if it differs, or a comment. Calls come from the whole dose curve; as a rule, active = well fitted curve in the direction sought with a large enough effect; inconclusive = small, poorly fitted or top-dose-only effect, or another doubt; inactive = no such curve, though single readings can be large; an effect the other way counts as inactive or inconclusive. Potency is the fitted concentration of half-maximal effect.

ClC(Cl)=C(Cl)Cl was read as SMN2 splice up 17%.
For O=C(Nc1ccc(Cl)c(Cl)c1)O/N=C/c1ccncc1 the results were Rab9 prom act 0%, KinaseGlo FLuc -2%, NPC1 promoter act -4%, SMN2 splice up inconclusive and FLuc modulator -14%.
For CCN1CCN(c2nc3ccccc3s2)CC1 the results were Rab9 prom act 2µM*, KinaseGlo FLuc 0%, NPC1 promoter act 2.2µM*, SMN2 splice up 11µM* and FLuc modulator 11µM*.
`COC(=O)C(O)(c1ccc(NC(=O)NC2CCCCC2)cc1)C(F)(F)F` (stereo unspecified) gave Rab9 prom act inconclusive, KinaseGlo FLuc 1%, NPC1 promoter act inconclusive, SMN2 splice up inconclusive and FLuc modulator 12µM*.
For O=C1NC(=O)N(c2ccc3c(c2)OCO3)C(=O)/C1=C\c1ccc(-c2ccccc2C(=O)O)o1 the results were Rab9 prom act -3%, NPC1 promoter act -4% and FLuc modulator 15µM*.
`CNC(=O)[C@@H]1C[C@H]1[C@@H](NP(=O)(c1ccccc1)c1ccccc1)c1ccccc1` gave KinaseGlo FLuc 0% and SMN2 splice up 13µM*.
Screening O=C1/C(=C\c2ccc([N+](=O)[O-])cc2)N2CCC1CC2 returned Rab9 prom act 2%, KinaseGlo FLuc -2%, NPC1 promoter act -3%, SMN2 splice up -17% and FLuc modulator 2%.
O=C(c1ccc(CNS(=O)(=O)c2ccc(Br)cc2)cc1)N1CCC2(CC1)OCCO2 was read as Rab9 prom act -6%, KinaseGlo FLuc -2%, NPC1 promoter act -3%, SMN2 splice up -32% and FLuc modulator 6%.
For Cc1nc2ccc(NC(=O)C3COc4ccccc4O3)cc2s1 (stereo unspecified) the results were Rab9 prom act inconclusive, NPC1 promoter act inconclusive and FLuc modulator 12µM*.
Screening CC(=O)[O][Hg][c]1ccccc1 returned KinaseGlo FLuc 13µM* and SMN2 splice up -104%.
Screening CCNC(C)(C)[C@@H](SS)c1ccc(Br)cc1 returned KinaseGlo FLuc -4%[7.66 µM] and SMN2 splice up -10%[9.22 µM].
For CN(C)C(CNC(=O)Cc1ccc(Br)cc1)c1ccccc1 (stereo unspecified) the results were Rab9 prom act 0%, NPC1 promoter act -3% and FLuc modulator -2%.
For O=C(O)C[SH+]CC(=O)O.O=C(O)C[SH+]CC(=O)O.[Cu] the results were KinaseGlo FLuc 2%[7.66 µM] and SMN2 splice up 2%[9.22 µM].
CCC(Cl)[N+](=O)[O-] (stereo unspecified) was read as SMN2 splice up 6%.
Cn1nc(OC(=O)Nc2ccccc2)cc1C(F)(F)F was read as Rab9 prom act 29%, KinaseGlo FLuc -9%, NPC1 promoter act inconclusive, SMN2 splice up 17% and FLuc modulator 17µM*.
CN(C)C(=O)Oc1cccc(-c2cn3cc(Cl)ccc3n2)c1 was read as Rab9 prom act inconclusive, KinaseGlo FLuc -7%, NPC1 promoter act inconclusive, SMN2 splice up 11µM* and FLuc modulator 3µM*.
For C=CCCC#N the results were SMN2 splice up 1%.
For O=C1c2ccccc2C(=O)c2ccccc21 the results were KinaseGlo FLuc -3% and SMN2 splice up -6%.
Cc1ccc(C(=O)Nc2nc3ccccc3n2CCN2CCCC2)cc1 was read as Rab9 prom act inconclusive, NPC1 promoter act 15% and FLuc modulator 11µM*.
For C[C@H]1CC[C@@]2(NC1)O[C@@H]1C[C@@H]3[C@@H]4CC=C5C[C@@H](O)CC[C@]5(C)[C@@H]4CC[C@]3(C)[C@H]1[C@@H]2C the results were KinaseGlo FLuc -3%[7.66 µM] and SMN2 splice up -3%[9.22 µM].
For CCCc1cc(N2CCN(c3ccc(OC)cc3)CC2)n2cnnc2n1 the results were SMN2 splice up -73% and FLuc modulator 2%.
For Cc1ccc2nc(N3CCC(C(=O)N4CCC5(CC4)OCCO5)CC3)sc2c1 the results were Rab9 prom act inconclusive, KinaseGlo FLuc -2%, NPC1 promoter act inconclusive and FLuc modulator 12µM*.
Screening Cc1ccc(N2C(=O)NC(=O)/C(=C\c3ccc([N+](=O)[O-])o3)C2=O)cc1 returned Rab9 prom act -3%, KinaseGlo FLuc -13%, NPC1 promoter act 1%, SMN2 splice up -1% and FLuc modulator 27µM*.
`Cc1ccc(OP(=O)(Oc2ccc(C)cc2)N2C=Cc3ccccc3[C@H]2C#N)cc1` gave KinaseGlo FLuc -2%[7.66 µM] and SMN2 splice up -11%[9.22 µM].
For N#CSCSC#N the results were SMN2 splice up -98%.
Screening Cc1cc(C(=O)Nc2ccccc2)nn1C(C)(C)C returned Rab9 prom act 2.2µM*, NPC1 promoter act 2.2µM* and FLuc modulator 6.7µM*.
Screening COc1ccc(/C=N/NC(=O)c2cccc([N+](=O)[O-])c2)cc1OC returned Rab9 prom act 1%, KinaseGlo FLuc -4%, NPC1 promoter act -6%, SMN2 splice up 3% and FLuc modulator inconclusive.
`CC1CCN(CC(=O)c2ccc3c(c2)OCCO3)CC1` gave Rab9 prom act inconclusive, KinaseGlo FLuc -1%, NPC1 promoter act inconclusive, SMN2 splice up 13µM* and FLuc modulator 11µM*.
For NNCc1cccc(O)c1 the results were Rab9 prom act -1%, KinaseGlo FLuc -13%, NPC1 promoter act -1%, SMN2 splice up -1% and FLuc modulator 2.7µM*.
`C/C(=N\NC(=S)Nc1ccccc1)c1c(O)n(C)c(=O)n(C)c1=O` gave Rab9 prom act -2%, KinaseGlo FLuc 0%, NPC1 promoter act 6%, SMN2 splice up 28% and FLuc modulator 12µM*.
Screening O=c1[nH]c(=O)n(-c2cccc(F)c2)c(O)c1/C=C1\C=Nc2ccccc21 returned Rab9 prom act 7%, NPC1 promoter act 6% and FLuc modulator -7%.
Screening C(=NCCN1CCOCC1)=NC1CCCCC1 returned KinaseGlo FLuc 0%[7.66 µM] and SMN2 splice up 7%[9.22 µM].
CCOc1ccc(NC(=O)C(=S)NC2CCCCC2)cc1 was read as Rab9 prom act inconclusive, KinaseGlo FLuc -2%, NPC1 promoter act inconclusive, SMN2 splice up inconclusive and FLuc modulator 13µM*.
`CO[C@@H]([CH2][Hg])CN1C(=O)c2ccccc2S1(=O)=O.Cn1c(=O)c2nc[nH]c2n(C)c1=O` gave KinaseGlo FLuc 1%[7.66 µM] and SMN2 splice up -9%[9.22 µM].
Screening COc1ccc(CN2C(=O)NC(=O)/C(=C\c3cc(OC)c(OC)c(OC)c3)C2=O)cc1 returned Rab9 prom act 0%, KinaseGlo FLuc 3%, NPC1 promoter act 1%, SMN2 splice up -42% and FLuc modulator 19µM*.
`NNC(N)=S` gave SMN2 splice up -10%.
For CC(=O)OC(CC(=O)O)C[N+](C)(C)C (stereo unspecified) the results were Rab9 prom act -7%, KinaseGlo FLuc -3%, NPC1 promoter act -2%, SMN2 splice up 13µM* and FLuc modulator 5%.
COC(=O)C(O)(c1ccc(NC(=S)NC(=O)c2ccc(Cl)cc2Cl)cc1)C(F)(F)F (stereo unspecified) was read as Rab9 prom act -4%, KinaseGlo FLuc -1%, NPC1 promoter act -1%, SMN2 splice up -25% and FLuc modulator -1%.
